# Measurements taken from PubChem BioAssay AID431 (Sanford-Burnham Center for Chemical Genomics, 2006).
# The campaign covered roughly 63,000 compounds. About 1,100 (1.7%) were called active. The entries come from a sample that favours actives as a whole. Measured potencies and affinities stand elsewhere. Values without a mark were called inactive.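 How the source made its calls: active means compounds whose percent cytotoxicity in the single-dose primary screen, scaled between solvent and toxic-drug controls, exceeds 50; inactive means the rest.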
# Experiment: viability loss of HPDE-C7K cells – cell-based, fluorescence, HTS, primary screen (AID 431);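 further: 0% = DMSO solvent wells and 100% = doxorubicin-treated wells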
# Conditions: HPDE-C7K KRASV12 cells, Alamar Blue viability, 48 h; at 10 µM; stronger effect = higher value
row,Structure (SMILES),cytotoxicity
1,CCCn1nnc(NC(=O)c2cc3ccccc3o2)n1,-13.2%
2,CC1CCN(Cc2ccc(NC(=O)CC3Oc4ccccc4NC3=O)cc2)CC1 (configuration not stated),0.1%
3,Cc1cc(C(=O)CSc2nc3ccccc3n2CCC#N)c(C)n1Cc1cccs1,-13.5%
4,Cc1cc(C)n(CNc2nc(C(F)(F)F)cs2)n1,-4.6%
5,CCOc1cc(C(=O)N(C)c2ccccc2)cc(OCC)c1OCC,4.9%
6,COC(=O)c1[nH]c2ccccc2c1NC(=O)CN1CCN(c2cccc(Cl)c2)CC1,7.8%
7,Cc1c(Cl)cccc1NC(=O)CSCc1cc(=O)[nH][nH]1,-8.5%
8,COC(=O)C1CCN(Cc2cc(=O)oc3cc(OC)ccc23)CC1,-31.4%
9,CCCC(=O)CN1C(=O)C2(OCCO2)c2ccccc21,-6.1%
10,CCOC(=O)N1CCN(c2nc(C)c3c(n2)CC(C)CC3=O)CC1 (configuration not stated),-14.7%
11,C=CCOc1ccccc1CNn1nnnc1N,-4.5%
12,Cc1cc(Nc2ccc(Br)cc2F)n2nc(C)nc2n1,3.9%
13,COc1cc(S(=O)(=O)N2CCCC3(CCCCC3)C2)ccc1-n1cnnn1,76% (active)
14,CN1CCN(c2nc(Nc3cccc(C(F)(F)F)c3)nc(N3CCOCC3)n2)CC1,52.3% (active)
15,COc1ccc(C(=O)Nc2nc3ccccc3[nH]2)cc1OC,-8%
16,CCN(CC)CCCOc1nc(C)nc2c1oc1ccccc12,9.8%
17,CC(=O)c1cccc(NC(=O)CC2SC(N3CCCCC3)=NC2=O)c1 (configuration not stated),-7.4%
18,CCOc1ccccc1C1CC(=O)Nc2cc3c(cc21)OCCO3 (configuration not stated),48.6%
19,CN1CCN(CCC(=O)N2c3ccccc3Sc3ccc(Cl)cc32)CC1,35.1%
20,O=C(C(NS(=O)(=O)c1cccs1)c1ccccc1)N1CCN(c2ccccc2)CC1 (configuration not stated),-9.8%
21,CC(C)NC(=O)CN(C(=O)CCC(=O)Nc1ccccn1)c1ccc(F)c(Cl)c1,2.5%
22,CCCN1Cc2cccc(C(=O)Nc3cc(OC)cc(OC)c3)c2C1=O,16.6%
23,Cc1ccc(S(=O)(=O)Cn2nnnc2CN2CCCC3(CCCCC3)C2)cc1,4.3%
24,CC(O)CCc1nc2ccc(C(=O)O)cc2[nH]1 (configuration not stated),-5.2%
25,Cc1ccc(Nc2nc(CSc3nnnn3-c3ccccc3)cc(=O)[nH]2)cc1,23.4%
26,CC(=O)Nc1ccc(S(=O)(=O)N2CCC(c3nc4ccccc4[nH]3)CC2)cc1,10.6%

row,Structure (SMILES),cytotoxicity
1,Cn1c(NCC(O)c2ccccc2)nc2c1c(=O)n(Cc1ccc(Cl)cc1)c(=O)n2C (configuration not stated),50.4% (active)
2,COc1ccc(C(C(=O)OC(C)CN(C)C)c2ccccc2)cc1 (configuration not stated),-8.5%
3,CC(=O)Oc1cccc2c1C(=O)c1c(OC(C)=O)cc(C(=O)O)cc1C2=O,8.1%
4,O=C(Nc1sc2c(c1C(=O)O)CCCCC2)c1ccco1,3.9%
5,CCCn1c(=O)c(C(=O)Nc2nnc(CC)s2)c(O)c2ccccc21,14.3%
6,Cc1ccc(-c2nnn(CC(=O)N(Cc3cccs3)C(C(=O)NC(C)(C)C)c3ccco3)n2)o1 (configuration not stated),-2.9%
7,Cc1ccc(-c2cc(-c3ccccc3Cl)c(C#N)c(N)n2)o1,20.7%
8,Oc1ccc(CNc2ccccc2)c2cccnc12,44.4%
9,COC(=O)c1ccc(CN2C(=O)NC3(CCCCC3C)C2=O)o1 (configuration not stated),3.4%
10,O=C(O)Cc1nc2nc3c(c(=O)n2[nH]1)CCCC3,2%
11,O=C(Nc1nc(-c2nc3ccccc3s2)cs1)c1ccco1,1.4%
12,O=C(NCc1ccco1)C(c1cccnc1)N(C(=O)Cn1nnc2ccccc21)c1ccc(F)cc1 (configuration not stated),9.8%
13,CCOC(=O)c1[nH]nc(C(=O)c2ccc(Br)cc2)c1O,5.4%
14,Cc1cc(C)nc(NCCCc2ccccc2)n1,-12.4%
15,CCOC(=O)c1c(C)oc2ccc(NS(=O)(=O)c3ccc4c5c(cccc35)C(=O)N4)cc12,69.9% (active)
16,Cc1cccc(NC(=O)Nc2ccc(C#N)cc2)n1,12.8%
17,CCOC(=O)CC(=O)Nc1nnc(C(C)C)s1,-20.6%
18,O=C(O)CCc1cc(I)c(Oc2ccc(O)c(I)c2)c(I)c1,81.2% (active)
19,CCOc1cc(N2CCOCC2)c(OCC)cc1NC(=O)COc1cccc2cccnc12,51% (active)
20,CCOC(=O)c1ccc(NC(=O)c2nn(CC)cc2Br)cc1,0.8%
21,Nc1c(C(=O)NCCN2CCOCC2)c2nc3ccccc3nc2n1-c1ccccc1,-0.8%
22,c1ccc2c(c1)oc1c(N3CCN(Cc4ccc5c(c4)OCO5)CC3)ncnc12,10.1%
23,CCn1c(=N)n(CC(O)c2ccco2)c2ccccc21 (configuration not stated),-9.8%
24,O=C(Oc1cccc(Br)c1)c1cccnc1,-13.7%
25,COc1ccc(OC)c(NC(=O)CSc2nnc(Cn3c(=O)sc4ccccc43)n2C)c1,4.6%
26,Cn1c(=O)n(C)c2cc(NC(=O)CSc3nnc(-c4ccccc4O)n3-c3ccccc3)ccc21,12.8%

row,Structure (SMILES),cytotoxicity
1,c1ccc(N2CCOCC2)c(Nc2nc3ccccc3n3cnnc23)c1,0.7%
2,CCOc1ccccc1C1CC(=O)NC2=C1C(=O)CCC2 (configuration not stated),16.8%
3,O=C(COC(=O)c1cc(S(=O)(=O)N2CCOCC2)ccc1O)NCC1CCCO1 (configuration not stated),55.2% (active)
4,CCC(C(=O)c1ccc(O)cc1)c1ccccc1 (configuration not stated),18.5%
5,CC(Oc1ccc(Cl)cc1)C(=O)Nc1nccs1 (configuration not stated),-6%
6,COc1ccc(OC)c(Nc2nc(-c3sc(C)nc3C)cs2)c1,26.2%
7,Cc1ccc(S(=O)(=O)N(C)Cc2nc(-c3ccc(Br)cc3)no2)cc1,-5%
8,CCOC(=O)c1csc(NC(=O)c2ccc(S(=O)(=O)N(C)C)cc2)n1,5.4%
9,CCn1cc(C(=O)N=c2sc3ccccc3n2C)c(=O)c2ccc(C)nc21,-2%
10,COc1cc(S(=O)(=O)n2nnc3ccccc32)c(OC)cc1Cl,59.1% (active)
11,C[C@]12CC[C@@H]3c4ccc(O)cc4CC[C@H]3[C@@H]1CC[C@@H]2OC(=O)CCC(=O)O,-1.7%
12,CCn1c2ccccc2c2cc(C3C(C#N)=C(N)OC4=C3C(=O)CC(C)(C)C4)ccc21 (configuration not stated),-10.7%
13,Cc1cccc2cc(C#N)c(SCC(=O)N3CC(=O)Nc4ccccc43)nc12,65% (active)
14,Cc1ccc(-c2n[nH]c(=O)c3ccccc23)cc1N,1.4%
15,CC(=O)Nc1ccc(-c2cn3ccsc3n2)cc1,6.9%
16,O=C1CC(c2ccco2)CC2=C1C1c3ccccc3C(=O)N1c1ccccc1N2 (configuration not stated),51.6% (active)
17,CCCCOc1ccc(OCCCC)c2c1NC1(N2)C(=O)N(C(C)=O)c2ccccc21,59.6% (active)
18,COc1ccc(C2C(C(=O)NCC3CCCO3)CCC(=O)N2c2ccc3c(c2)OCO3)cc1 (configuration not stated),-18.6%
19,Cc1ccc(Nc2nc(C)c(CCC(C)C)c(=O)[nH]2)cc1,1.8%
20,Cc1ccccc1NC(=O)N1C2CCCC1CC(NC(=O)C(C)(C)C)C2 (configuration not stated),-3.9%
21,O=C(CSc1nnc(COc2ccccc2)o1)NCCc1ccccc1,-27.9%
22,CCOC(=O)NC1(C(F)(F)F)C(=O)NC(C)=C1C#N (configuration not stated),2.9%
23,CC(=O)NCc1nc2ccccc2n1Cc1ccccc1C,-2.6%
24,Cc1ccc(C)c(Cn2c(C(C)O)nc3ccccc32)c1 (configuration not stated),-16.7%
25,COc1ccc(S(=O)(=O)C(C#N)c2nc3ccccc3nc2N2CCCCC2)cc1 (configuration not stated),3.2%
26,CCOC(=O)C1=C(N)n2c(s/c(=C\c3ccco3)c2=O)=C(C(=O)OC(C)C)C1c1ccco1 (configuration not stated),0.1%

row,Structure (SMILES),cytotoxicity
1,CC(=NCc1ccccc1)C1=C(O)COC1=O,-6%
2,Cc1ccc(N2CC(C(=O)N3CCN(C(=O)c4ccco4)CC3)CC2=O)cc1 (configuration not stated),52.5% (active)
3,CCOc1ccc(N(CC(=O)NC2CCCC2)S(=O)(=O)c2c(C)noc2C)cc1,4.7%
4,Cc1cc(CN2C(=O)c3ccccc3C2=O)no1,-13.3%
5,Nc1cc(N)cc(-c2nc3ccccc3o2)c1,15.3%
6,O=C(Nc1nc2ccccc2n1CCN1CCCC1)c1ccc(Cl)cc1,62.1% (active)
7,COc1cc2c(=O)n(Cc3ccco3)c(=O)n(CC(=O)c3ccc(Br)cc3)c2cc1OC,80.3% (active)
8,CCOC(=O)c1[nH]c(C)c(C(=O)Nc2ccccc2F)c1C,37.9%
9,CCOC(=O)c1c(NC(=O)CSc2nc3c(c(=O)n(C)c(=O)n3C)n2C(C)C)sc(C)c1C,77.5% (active)
10,COc1ccc(N=C2SC(CC(=O)Nc3ccc(OC)cc3OC)C(=O)N2C)cc1 (configuration not stated),-10.8%
11,CC(C)n1nc(C(=O)Nc2nc3ccc(S(C)(=O)=O)cc3s2)c2ccccc2c1=O,53.7% (active)
12,C=CC(=C)CC(NC)c1ccccc1 (configuration not stated),8.2%
13,CC(C)(C)OC(=O)N1CCC(c2c(C(=O)O)cnn2-c2ccccc2Cl)CC1,1%
14,Cc1c(C(=O)OCC2CCCO2)[nH]c2c1C(=O)CC(c1ccc(N(C)C)cc1)C2 (configuration not stated),3.2%
15,CC(CC1C(C#N)=C(N)OC2=C1C(=O)CCC2)c1ccccc1 (configuration not stated),-2.7%
16,CC(C)=C1C2C=CC1C(C(=O)Nc1cc(C)ccc1C)C2C(=O)O (configuration not stated),-14.9%
17,CCOC(=O)C1CCN(Cc2ccc(O)c3ncccc23)CC1,-4.5%
18,CCCn1c(NC(=O)c2ccccc2)nc2ccccc21,-14.1%
19,FC(F)C(F)(F)C(F)(F)C(F)(F)c1cc(-c2ccccc2)n[nH]1,82.9% (active)
20,C=CCN1C(=O)C2C(C(=O)NC)C3C=CC2(O3)C1C(=O)NCc1ccc(OC)cc1 (configuration not stated),4.1%
21,Cc1ccc2occ(CN3CCN(c4ccccc4)CC3)c(=O)c2c1,-18.2%
22,N#C/C(=C\c1ccc(O)c(O)c1)C(=O)NCCCc1ccccc1,54.7% (active)
23,COc1cc(CC(=O)NCc2ccc3c(c2)OCO3)cc(OC)c1OC,-11.8%
24,O=C(NC1CCCCCC1)c1c(O)c2ccccc2[nH]c1=O,-13.7%
